Compound activity from PubChem.
mHTT CaM bind – mHTT-calmodulin interaction abrogation; AID 1671202; actives 3.6% (n = 190,000); inhibition, % at 15 µM; P42858; AlphaScreen His-mHTT/GST-CaM binding, luminescence;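 note: 0% = both proteins with DMSO and 100% = one protein alone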
Pf apPOL block – Pf-apPOL DNA polymerase inhibition. Recombinant Pf-apPOL, molecular beacon fluorescence, 1.5 h. inhibition, % at 10 µM. actives 0.25% (n = 210,000)
* marks the source's active call; other numbers are inactive results; . = no result shown; ! = not active in a repeat. This excerpt belongs to a sample that is enriched for hits. Cut-off read from the data, not from the text of the source: active = inhibition above about 50%; inactive = the rest.

SMILES | mHTT CaM bind | Pf apPOL block
O=C(c1ccc(-c2cccnc2)nc1)N1CCN(c2cccc(Cl)c2)CC1 | 76* | 1
Cc1ccc2[nH]cc(CCN3CC(C(=O)Nc4cc(Cl)ccc4C)CC3=O)c2c1 (stereo not given) | 49 | -4
CC1(C(=O)NCc2cccc(F)c2)CCCN(S(=O)(=O)c2cccs2)C1 (stereo not given) | -2 | -3
O=C(Nc1ccccc1Br)N1CCCC1c1ccccc1F (stereo not given) | -30 | -3
Cc1ccc(O)c(NC(=O)CSc2n[nH]c(C)c2[N+](=O)[O-])c1 | 13 | 11
CC(C)COC(=O)CSc1n[nH]c(=O)[nH]c1=O | -8 | .
COc1ccccc1-n1nc(C(=O)N2CCC(Cc3ccccc3)CC2)c2ccccc2c1=O | 58* | -2
COc1ccc(CN(CCC(c2ccc3c(c2)OCO3)c2ccccc2OC)C(C)=O)cc1 (stereo not given) | 53* | 2
Cc1cccc(C2=NN(C(=O)CN3CCOCC3)C(c3ccccc3F)C2)c1 (stereo not given) | 36 | 4
CCN(CC)C(=O)CC(c1cc(OC)c(OC)c(OC)c1)c1c(OC)cc(OC)c2ccc(=O)oc12 (stereo not given) | 26 | -3
COc1ccc(-c2cc3n(n2)CCCN(Cc2ccoc2)C3)cc1 | 13 | -3
N#Cc1ccc(NC(=O)c2sc3ccccc3c2Cl)cc1 | . | -8
COc1ccc(NC(=O)C(c2cc3c(cc2[N+](=O)[O-])OCO3)N(C)Cc2ccccc2)cc1 (stereo not given) | 61* | -7
Cc1cc2cc(CNC(=O)Cc3ccc(F)cc3)ccc2n1C | 56* | -26
CC(C)(C)S(=O)(=O)Cc1noc(-c2ccc(F)cc2Cl)n1 | . | 0
COc1cc2c(cc1OC)C(C(=O)NCc1cccnc1)C1c3ccccc3CCN1C2=O (stereo not given) | -5 | -4
Cc1ccnc(NC(=O)c2ccc(C(=O)Nc3cc(C)ccn3)cc2)c1 | 7 | 4
COc1cccc(CNC(=O)N2CCCC3(C2)Nc2ccccc2NC3=NC(C)(C)C)c1 (stereo not given) | 69* | 4
Cc1ccc(C)c(N2CCN(c3ncnc4c3nc3n4CCCC3)CC2)c1 | 19 | -3
CSc1nc2c(c(=O)n1C1CCOC(C)(C)C1)C1(CCCC1)Cc1ccccc1-2 (stereo not given) | -6 | -1
Cc1ccc(-c2ccccc2N)o1 | 19 | -1
COc1cc(/C=C2/C(=O)N(c3ccccc3)N=C2C)ccc1OCCOCCOc1ccccc1 | 14 | -3
Cn1cc(CCC(=O)NCc2ccco2)c2ccccc21 | 3 | -12
Fc1ccc(C2=NCCC(c3ccccc3)O2)cc1 (stereo not given) | 51* | -10
O=C(c1n[nH]c2c1CCCCCC2)N1CCc2c(nc3cc(-c4ccccc4)[nH]n3c2=O)C1 | 19 | 0
SMILES | mHTT CaM bind | Pf apPOL block
Oc1ccc(I)cc1C=Nc1cc(Cl)ccc1O | 38 | -7
CC(=O)NC(c1ccc(C)cc1)c1cc(Cl)c2cccnc2c1O (stereo not given) | 100*! | 2
CN(CC(=O)NCc1ccccc1)S(=O)(=O)c1ccc2[nH]c3c(c2c1)CCCC3 | 46 | -4
COc1cc(NC(=O)N2CCOc3ccc(C)cc32)cc(OC)c1OC | 8 | -7
N#CC1=C(N)Oc2c(C=Nc3ccccc3)ccc(O)c2C1c1ccc([N+](=O)[O-])cc1 (stereo not given) | 35 | 3
CCOc1ccc(C2N(c3ccc(Cl)cc3)C(=O)C3CCCN32)cc1OC (stereo not given) | 30 | -6
CCc1ccc(NC(=O)N2CCC(n3cnc4c(Cl)cccc4c3=O)CC2)cc1 | 16 | -12
Cc1cc(NC(=O)CCCS(=O)(=O)c2ccc(Cl)cc2)n(C)n1 | -2 | -2
CCc1ccccc1NC(=O)c1csc(-c2ccc(C)n2C)n1 | 35 | -3
CCn1ccc2oc(C)c(C(=O)NCc3cc(C)ccc3C)c2c1=O | 4 | -2
O=C(CNCc1ccccc1)N1c2ccccc2Sc2ccc(Cl)cc21 | 97* | -1
CN1CCN(c2ccc([N+](=O)[O-])c(-n3nc(-c4ccccc4)c4ccccc4c3=O)c2)CC1 | 55*! | -5
COc1ccccc1C(=O)ON=Cc1ncc(C(F)(F)F)cc1Sc1ccc(Cl)cc1 | . | -8
CC(=O)N1CCC2(CC1)N=C(c1ccccc1O)CC(c1ccc(F)c(Cl)c1)N2 (stereo not given) | 69* | -2
CCC[C@H]1[C@@H](OC(=O)NCc2ccccc2Cl)CC[C@@]23CCCN2C(=O)CCC[C@@H]13 | 16 | -3
O=C(Nc1ccc2c(c1)CCC2)c1ccnc(N2CCNC(c3ccccc3)C2)c1 (stereo not given) | 82* | -4
Cc1cc(C(=O)N2CCC(c3nnc(-c4ccc(F)cc4)o3)CC2)c(C)o1 | 100* | -5
COc1ccc(Nc2nc(Nc3ccc(O)cc3)nc(C)c2[N+](=O)[O-])cc1 | 78* | -4
O=C1Nc2ccccc2C1=Nc1ccc(C(=O)O)cc1 | 1 | 0
O=C1NC(=O)C(=Cc2cn(CCOc3ccccc3)c3ccccc23)C(=O)N1 | 33 | -52
NNC(=O)c1nc[nH]c1C(=O)Nc1ccccc1 | 81* | -7
Cc1cc(=O)[nH]c(-n2nc(C)cc2NC(=O)c2snnc2C)n1 | -13 | -3
Cc1nnc(N2C(=O)C(O)=C(C(=O)c3ccco3)C2c2ccc([N+](=O)[O-])cc2)s1 (stereo not given) | -4 | 11
CCc1ccc(NC(=O)CSc2nc3c(c(=O)n2-c2ccccc2)SCC3)cc1 | 15 | 2
O=C(c1cc2nc(-c3cccs3)cc(C(F)(F)Cl)n2n1)N1CCSCC1 | 0 | -3
SMILES | mHTT CaM bind | Pf apPOL block
CN(C)C(CNC(=O)c1c(F)cccc1F)c1ccco1 (stereo not given) | -5 | -3
Cc1nc2cc(N)ccc2s1 | 0 | 8
COc1ccccc1NC(=O)c1c(NCc2cccnc2)sc2c1CCCC2 | 71* | -22
CN(Cc1ccccc1)C(=O)CCC1CCCN(c2cc(NC3CC3)ncn2)C1 (stereo not given) | 23 | -5
COc1ccc(C2CC(c3ccc(-c4ccccc4)cc3)Nc3nnnn32)cc1 (stereo not given) | 64* | -7
CCOc1cccc(CNC(=O)C2CCc3sc(C(=O)N(C)C)cc3C2)c1 (stereo not given) | 12 | -5
COc1ccc(C(=O)N2CCc3c(c(C(=O)NCc4ccccc4)nn3C)C2)cc1 | 56* | -10
COc1cc([N+](=O)[O-])ccc1NC(=O)C=C(C)C | 5 | -9
O=C(CNC(=O)c1ccc(=O)[nH]c1)NCCOc1ccc(F)cc1 | -7 | -1
COc1ccc(/C=C/c2nc(N)nc(-c3ccccc3O)n2)cc1 | 32 | -5
CCN(Cc1ccccc1)S(=O)(=O)c1ccc(F)c(C(=O)Nc2cccc(Cl)c2)c1 | -13 | -5
CCCN1CC=C2C(C#N)=C(N)C(C#N)(C#N)C(c3ccc(-c4ccccc4)cc3)C2C1 (stereo not given) | 63* | -6
Cc1ccc(NC(=O)COc2cc(C)nc(N3CCCC3)n2)c(Br)c1 | -1 | 0
COc1cc(C(C#N)N2N=C(C)CC2(C)C)ccc1O (stereo not given) | 5 | -1
COCCN(CCOC)S(=O)(=O)c1ccc(C(=O)Nc2nnc(C)o2)cc1 | 22 | -58
Cc1cc(C)n2nc(SC(C)C(=O)NCc3ccccc3)nc2n1 (stereo not given) | 25 | 8
O=C(Nc1cc(-c2ccccn2)no1)C1CC1 | 1 | -3
COCCCNC(=O)c1cnn2c(C)c(Cc3cc(C)ccc3C)c(C)nc12 | 42 | -11
COc1ccc(C(=O)Oc2ccc3c(=O)c(-c4ccc(OC)c(OC)c4)c(C)oc3c2)cc1OC | -2 | 2
CC(C)(Oc1ccc(Cl)cc1)C(=O)N1CCN(c2ccc(F)cc2)CC1 | 94* | -2
O=C(NCCc1c[nH]c2ccccc12)c1cc2n(n1)C(C(F)(F)F)CC(c1ccco1)N2 (stereo not given) | 62* | -2
